According to PubChem BioAssay (EPA / NIEHS):
Inconclusive results are not listed. Some structures have more than one record in an assay (separate samples or runs), and their calls can disagree. The source made the active and inactive calls. The calls were made as follows, unless noted: active = hit-call score of the fitted dose curve at least 0.9, where 1 is the maximum; inconclusive = response in the unintended direction; inactive = score below 0.9.

Legend:
[1] = biological target: human Dual Specificity Protein Phosphatase 3 (DUSP3), DUSP3 (gene 1845) (UniProt P51452); assay: NVS_ENZ_hDUSP3: NovaScreen (NVS) Enzymatic Assay for human Dual Specificity Protein Phosphatase 3 (DUSP3) (AID 2283152);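 also: phosphatase activity of recombinant human DUSP3 on a fluorogenic substrate without cells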
In short: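 Cell-free assay with recombinant human DUSP3 and fluorogenic substrate, read by fluorescence intensity. Primary screen ran duplicate at 25 uM; actives followed up in concentration series; loss of signal versus DMSO scored.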

[2] = biological target: Muscarinic acetylcholine receptor M2 (Homo sapiens) (UniProt P08172); assay: NVS_GPCR_hM2: NovaScreen (NVS) G Protein-Coupled Receptor Assay for human Muscarinic, M2 Receptor (AID 2283273)
In short: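 Cell-free radioligand binding using membranes from CHO cells expressing the receptor; filter-based scintillation counting after 1 hour of compound exposure. Loss of specific binding relative to DMSO baseline; primary screen at 25 uM in duplicate, actives then run in concentration series.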

[3] = biological target: human Neurokinin, NK2 Receptor, TACR2 (gene 6865) (UniProt P21452); assay: NVS_GPCR_hNK2: NovaScreen (NVS) G Protein-Coupled Receptor Assay for human Neurokinin, NK2 Receptor (AID 2283278);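 also: actives reduce bound radioligand signal relative to DMSO baseline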
In short: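 CHO-derived membrane protein, radioligand displacement, filter scintillation read at 4 h post-dose. Single-point 25 uM in duplicate, then concentration series for actives; DMSO as negative control.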

[4] = biological target: human Opioid Receptor Mu (Opiate Mu), OPRM1 (gene 4988) (UniProt P35372); assay: NVS_GPCR_hOpiate_mu: NovaScreen (NVS) G Protein-Coupled Receptor Assay for human Opioid Receptor Mu (Opiate Mu) (AID 2283290);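 also: hits lower bound tracer signal versus DMSO meaning displacement of the ligand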
In short: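 Cell-free radioligand binding to membranes from CHO cells expressing the receptor; bound tracer measured by filter-based scintillation counting 2.5 hours after dosing. Loss of signal versus DMSO baseline reflects displacement; primary screen at 25 uM in duplicate, actives followed up in concentration series.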

[5] = biological target: guinea pig Sigma Receptor, Non-selective Binding, SIGMAR1 (gene 100135589) (UniProt Q60492); assay: NVS_OR_gSIGMA_NonSelective: NovaScreen (NVS) Nuclear Receptor Binding Assay for guinea pig Sigma Receptor, Non-selective Binding (AID 2283367)
In short: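 Guinea pig brain membranes, cell-free radioligand binding; read 1 h after dosing by filter-based scintillation counting. Loss of signal vs DMSO baseline taken as displacement. Primary screen single concentration 25 uM in duplicate; actives retested in concentration series.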

[6] = biological target: human Dopamine Transporter (DAT), SLC6A3 (gene 6531) (UniProt Q01959); assay: NVS_TR_hDAT: NovaScreen (NVS) Transporter Assay for human Dopamine Transporter (DAT) (AID 2283374);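 also: activity means loss of bound radioligand signal relative to DMSO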
In short: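 Cell-free radioligand binding to extracted human DAT protein, read 1 h after dosing by filter-based scintillation counting. Loss of specific binding scored against DMSO baseline; primary screen in duplicate at 25 uM, actives then run in concentration series.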

[7] = biological target: Retinoic acid receptor alpha (Homo sapiens) (UniProt P10276); assay: NVS_NR_hRARa_Agonist: NovaScreen (NVS) Nuclear Receptor Binding Assay for human Retinoic Acid Alpha Receptor Agonism (RAR) (AID 2283361)
In short: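 Cell-free TR-FRET binding read-out with extracted human RARα protein, read 2 h after compound addition. Gain of signal scored against DMSO baseline. Primary screen at a single 25 uM in duplicate; actives then retested in concentration series.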

[8] = biological target: mouse Peroxisome Proliferator-activated Receptor gamma (PPARg), Pparg (gene 19016) (UniProt P37238); assay: ATG_mPPARg_XSP2: Attagene TRANS-FACTORIAL Multi-Species (XSP2) HepG2 Assay for mouse Peroxisome Proliferator-activated Receptor gamma (PPARg) (AID 2283830);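 also: hits are gains in reporter mRNA above DMSO so AC50 marks activation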
In short: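 HepG2 cells transiently transfected with GAL4-UAS reporter units for chimeric NR-Gal4 proteins including mouse PPARg, exposed 24 h; medium contained 3 nM 6-alpha-fluorotestosterone and 1.5 nM norgestrel. Reporter mRNA quantified by RT-PCR, HpaI digestion and capillary electrophoresis, vs DMSO.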

[9] = biological target: zebrafish Thyroid Hormone Receptor alpha (TRa), thraa (gene 30670) (UniProt Q98867); assay: ATG_zfTRa_XSP2: Attagene TRANS-FACTORIAL Multi-Species (XSP1) HepG2 Assay for zebrafish Thyroid Hormone Receptor alpha (TRa) (AID 2283832);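 also: actives raise zebrafish TRa-Gal4 reporter transcript above DMSO baseline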
In short: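 Transient transfection of human HepG2 with GAL4-UAS reporter units, then 24 h chemical treatment. RNA isolated, reverse-transcribed, PCR-amplified, FAM-labelled, HpaI-digested and run on capillary electrophoresis. Gain-of-signal relative to DMSO.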

[10] = CCTE_Deisenroth_5AR_NBTE_donor: CCTE's 5alpha-reductase NanoBRET Target Engagement Assay […], Deisenroth Lab (AID 2284319; active = hit-call score of the fitted dose curve at least 0.9, where 1 is the maximum; inactive = score below 0.9); conditions: actives raise or lower the signal
In short: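 Donor NanoLuc luminescence at 460-20 nm is the read-out, serving artifact detection. Transiently expressed SRD5A2-NanoLuc in HEK293T; 5 h total chemical exposure, testosterone tracer added for the final 2 h; fitting bidirectional relative to DMSO baseline.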

[11] = CCTE_Deisenroth_5AR_NBTE_acceptor: CCTE's 5alpha-reductase NanoBRET Target Engagement Assay - Autofluorescence Screen, Deisenroth Lab (AID 2284321; active = hit-call score of the fitted dose curve at least 0.9, where 1 is the maximum; inactive = score below 0.9;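 also: compound fluorescence in the acceptor channel under 460 nm excitation flags autofluorescence artifacts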); conditions: actives raise or lower the signal
In short: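 Chemicals diluted to a nominal 100 uM in DMSO were scanned at 460 nm excitation. Samples were read in three independent runs (n=3). Gain or loss of acceptor signal was fitted relative to DMSO.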

SRD5A2 (gene 6716) = assay: CCTE_Deisenroth_5AR_NBTE_ratio: CCTE's 5alpha-reductase NanoBRET Target Engagement Assay - Ratio, Deisenroth Lab (AID 2284322; active = hit-call score of the fitted dose curve at least 0.9, where 1 is the maximum; inactive = score below 0.9); conditions: actives raise or lower the signal
In short: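 HEK293T transiently expressing SRD5A2-NanoLuc; cells exposed to chemical (8-point, 10 nM - 29.9 uM) for 5 h total, testosterone tracer added for final 2 h. NanoBRET acceptor/donor ratio (650/460 nm), bidirectional fit vs DMSO.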

[12] = biological target: human Matrix Metalloproteinase-9 (MMP9), MMP9 (gene 4318) (UniProt P14780); assay: NVS_ENZ_hMMP9: NovaScreen (NVS) Enzymatic Assay for human Matrix Metalloproteinase-9 (MMP9) (AID 2283190);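 also: cell-free recombinant MMP9 protease activity read by fluorescent substrate signal; active means inhibition seen as loss of fluorescence signal versus DMSO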
In short: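 Extracted enzyme, fluorescent substrate, 1 h post-dose read. Single conc 25 uM in duplicate, then concentration series for actives. Activity = signal loss relative to DMSO negative control.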

[13] = biological target: Nucleoli Translocation, AR (gene 367) (UniProt P10275); assay: UPITT_HCI_U2OS_AR_TIF2_Nucleoli_Antagonist: University of Pittsburgh U2OS Androgen Receptor-Transcriptional Intermediary Factor 2 (AR-TIF2) Antagonism High Content Imaging Assay for Nucleoli Translocation (AID 2283997)
In short: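 U2OS cells expressing RFP-tagged human AR and GFP-tagged TIF2 were imaged by high-content fluorescence microscopy for red AR signal in the nucleolar region. Compounds were screened at 20 uM final (0.2% DMSO), with activity fitted relative to DHT as baseline.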

[14] = biological target: Cytochrome P450 2C19 (Homo sapiens) (UniProt P33261); assay: NVS_ADME_hCYP2C19: NovaScreen (NVS) CYP450-related Enzyme Activity (ADME) Assay for human CYP2C19 (AID 2283113);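 also: potency for inhibition seen as loss of fluorescent signal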
In short: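 Chemicals first screened in duplicate at 10 uM against recombinant human enzyme produced in insect cells; confirmed actives then run as concentration series. Fluorogenic substrate turnover read by fluorescence after 1 h, normalised to acetonitrile.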

[15] = CEETOX_H295R_11DCORT_noMTC: CeeTox H295R High-throughput Steroidogenesis Assay for 11-Deoxycortisol (11DCORT), maximum tolerated concentration (MTC) filtered results only (AID 2283911; active = hit-call score of the fitted dose curve at least 0.9, where 1 is the maximum; inactive = score below 0.9); conditions: actives raise or lower the signal
In short: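 Readout is 11-deoxycortisol in culture medium by reverse-phase HPLC with MS/MS, after 48 h chemical treatment of forskolin-primed H295R cells. Values are relative to DMSO and unfiltered for cytotoxicity.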

[16] = CEETOX_H295R_OHPREG_noMTC: CeeTox H295R High-throughput Steroidogenesis Assay for OH-Pregnenolone (OHPREG), maximum tolerated concentration (MTC) filtered results only (AID 2283912; active = hit-call score of the fitted dose curve at least 0.9, where 1 is the maximum; inactive = score below 0.9); conditions: actives raise or lower the signal
In short: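 H295R human adrenal cells, forskolin-prestimulated (10 uM, 48 h), then exposed to test chemical in 0.1% DMSO for 48 h. 17alpha-hydroxypregnenolone in medium measured by HPLC-MS/MS after MTBE extraction; bidirectional fit versus DMSO, concentrations not MTC-filtered.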

[17] = CEETOX_H295R_OHPROG_noMTC: CeeTox H295R High-throughput Steroidogenesis Assay for OH-Progesterone (OHPROG), maximum tolerated concentration (MTC) filtered results only (AID 2283914; active = hit-call score of the fitted dose curve at least 0.9, where 1 is the maximum; inactive = score below 0.9); conditions: actives raise or lower the signal
In short: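 H295R human adrenal cells prestimulated 48 h with 10 uM forskolin, then exposed 48 h to test chemical (0.1% DMSO final). Medium 17alpha-hydroxyprogesterone extracted with MTBE, quantified by HPLC-MS/MS; bidirectional fit versus DMSO, concentrations not MTC-filtered.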

[18] = CEETOX_H295R_CORTISOL_noMTC: CeeTox H295R High-throughput Steroidogenesis Assay for Cortisol, maximum tolerated concentration (MTC) filtered results only (AID 2283916; active = hit-call score of the fitted dose curve at least 0.9, where 1 is the maximum; inactive = score below 0.9); conditions: actives raise or lower the signal
In short: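 H295R adrenal cells were pre-stimulated 48 h with 10 uM forskolin, then exposed 48 h to test chemical in 0.1% DMSO. Medium cortisol was measured by MTBE extraction and HPLC-MS/MS; bidirectional fit versus DMSO, concentrations not MTC-filtered.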

[19] = CEETOX_H295R_CORTIC_noMTC: CeeTox H295R High-throughput Steroidogenesis Assay for Corticosterone (CORTIC), maximum tolerated concentration (MTC) filtered results only (AID 2283917; active = hit-call score of the fitted dose curve at least 0.9, where 1 is the maximum; inactive = score below 0.9); conditions: actives raise or lower the signal
In short: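 H295R, 10 uM forskolin prestim 48 h → test chem (0.1% DMSO final) 48 h → media MTBE extraction → HPLC-MS/MS corticosterone. Bidirectional fit vs DMSO baseline; no MTT-based MTC filtering.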

Sequence of human Dopamine Transporter (DAT), SLC6A3 (gene 6531) (Q01959 whole entry, looked up): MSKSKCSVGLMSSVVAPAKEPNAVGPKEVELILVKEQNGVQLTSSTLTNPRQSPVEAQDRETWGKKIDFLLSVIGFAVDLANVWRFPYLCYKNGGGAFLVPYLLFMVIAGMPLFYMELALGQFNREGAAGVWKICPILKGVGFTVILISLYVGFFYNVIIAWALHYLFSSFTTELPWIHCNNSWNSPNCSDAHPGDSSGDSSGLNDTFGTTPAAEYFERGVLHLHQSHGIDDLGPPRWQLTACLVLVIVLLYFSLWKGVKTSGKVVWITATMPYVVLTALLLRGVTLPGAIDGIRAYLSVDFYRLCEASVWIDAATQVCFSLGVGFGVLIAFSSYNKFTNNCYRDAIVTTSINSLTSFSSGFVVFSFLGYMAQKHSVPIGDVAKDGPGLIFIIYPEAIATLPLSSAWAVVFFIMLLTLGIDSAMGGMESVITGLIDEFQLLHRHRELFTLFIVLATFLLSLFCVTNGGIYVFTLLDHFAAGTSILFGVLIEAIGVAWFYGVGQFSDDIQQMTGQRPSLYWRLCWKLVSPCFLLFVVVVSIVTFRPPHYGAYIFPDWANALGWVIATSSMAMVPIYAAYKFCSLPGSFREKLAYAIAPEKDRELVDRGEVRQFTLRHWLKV
Sequence of Muscarinic acetylcholine receptor M2 (Homo sapiens) (P08172 whole entry, looked up): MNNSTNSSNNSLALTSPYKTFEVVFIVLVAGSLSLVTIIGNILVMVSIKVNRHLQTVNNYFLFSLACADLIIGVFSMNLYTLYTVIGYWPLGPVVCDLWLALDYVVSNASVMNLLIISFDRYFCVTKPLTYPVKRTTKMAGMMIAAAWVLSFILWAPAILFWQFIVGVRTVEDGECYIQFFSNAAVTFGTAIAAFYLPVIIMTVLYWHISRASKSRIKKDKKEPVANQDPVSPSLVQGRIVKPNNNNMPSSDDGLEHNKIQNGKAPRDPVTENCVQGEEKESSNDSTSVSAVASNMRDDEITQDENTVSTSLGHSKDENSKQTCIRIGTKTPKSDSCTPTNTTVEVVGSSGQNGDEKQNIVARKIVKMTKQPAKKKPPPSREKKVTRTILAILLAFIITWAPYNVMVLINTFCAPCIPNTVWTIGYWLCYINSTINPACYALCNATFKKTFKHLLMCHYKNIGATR
Sequence of human Matrix Metalloproteinase-9 (MMP9), MMP9 (gene 4318) (P14780 whole entry, looked up): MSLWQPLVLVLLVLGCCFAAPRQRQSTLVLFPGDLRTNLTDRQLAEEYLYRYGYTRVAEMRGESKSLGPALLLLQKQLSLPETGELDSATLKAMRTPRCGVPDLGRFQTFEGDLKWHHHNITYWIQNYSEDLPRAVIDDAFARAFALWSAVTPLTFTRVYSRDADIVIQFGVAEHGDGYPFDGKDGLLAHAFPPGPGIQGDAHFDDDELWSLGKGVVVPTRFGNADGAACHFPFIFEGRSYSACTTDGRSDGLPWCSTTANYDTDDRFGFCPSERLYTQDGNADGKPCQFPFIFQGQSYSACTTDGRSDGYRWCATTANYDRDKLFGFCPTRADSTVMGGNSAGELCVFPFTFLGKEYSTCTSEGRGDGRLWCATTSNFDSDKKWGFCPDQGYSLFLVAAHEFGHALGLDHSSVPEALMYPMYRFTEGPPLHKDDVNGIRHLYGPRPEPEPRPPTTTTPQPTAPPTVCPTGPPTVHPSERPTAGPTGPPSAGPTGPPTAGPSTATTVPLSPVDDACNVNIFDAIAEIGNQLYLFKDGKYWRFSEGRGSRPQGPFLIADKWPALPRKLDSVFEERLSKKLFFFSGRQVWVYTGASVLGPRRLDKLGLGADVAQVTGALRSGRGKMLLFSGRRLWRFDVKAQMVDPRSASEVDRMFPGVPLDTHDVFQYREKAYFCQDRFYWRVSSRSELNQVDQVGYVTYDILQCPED
Sequence of Retinoic acid receptor alpha (Homo sapiens) (P10276 whole entry, looked up): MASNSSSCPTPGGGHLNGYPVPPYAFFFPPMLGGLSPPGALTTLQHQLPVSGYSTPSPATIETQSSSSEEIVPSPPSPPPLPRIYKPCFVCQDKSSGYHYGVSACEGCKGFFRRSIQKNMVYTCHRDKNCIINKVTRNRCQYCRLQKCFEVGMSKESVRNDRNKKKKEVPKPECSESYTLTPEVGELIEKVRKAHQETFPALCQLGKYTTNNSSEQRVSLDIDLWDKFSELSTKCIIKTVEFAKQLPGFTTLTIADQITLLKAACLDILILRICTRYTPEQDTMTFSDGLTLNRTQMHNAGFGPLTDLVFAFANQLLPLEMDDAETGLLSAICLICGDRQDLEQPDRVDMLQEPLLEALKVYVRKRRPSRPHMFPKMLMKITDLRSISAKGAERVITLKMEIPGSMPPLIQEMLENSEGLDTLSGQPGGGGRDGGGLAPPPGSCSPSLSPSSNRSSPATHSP
Sequence of human Dual Specificity Protein Phosphatase 3 (DUSP3), DUSP3 (gene 1845) (P51452 whole entry, looked up): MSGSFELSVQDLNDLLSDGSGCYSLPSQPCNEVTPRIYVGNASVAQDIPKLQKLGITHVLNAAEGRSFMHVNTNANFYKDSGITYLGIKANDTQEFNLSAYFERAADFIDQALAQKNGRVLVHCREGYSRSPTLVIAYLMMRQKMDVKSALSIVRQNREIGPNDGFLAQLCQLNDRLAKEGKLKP
Sequence of mouse Peroxisome Proliferator-activated Receptor gamma (PPARg), Pparg (gene 19016) (P37238 whole entry, looked up, the tested form may be a part): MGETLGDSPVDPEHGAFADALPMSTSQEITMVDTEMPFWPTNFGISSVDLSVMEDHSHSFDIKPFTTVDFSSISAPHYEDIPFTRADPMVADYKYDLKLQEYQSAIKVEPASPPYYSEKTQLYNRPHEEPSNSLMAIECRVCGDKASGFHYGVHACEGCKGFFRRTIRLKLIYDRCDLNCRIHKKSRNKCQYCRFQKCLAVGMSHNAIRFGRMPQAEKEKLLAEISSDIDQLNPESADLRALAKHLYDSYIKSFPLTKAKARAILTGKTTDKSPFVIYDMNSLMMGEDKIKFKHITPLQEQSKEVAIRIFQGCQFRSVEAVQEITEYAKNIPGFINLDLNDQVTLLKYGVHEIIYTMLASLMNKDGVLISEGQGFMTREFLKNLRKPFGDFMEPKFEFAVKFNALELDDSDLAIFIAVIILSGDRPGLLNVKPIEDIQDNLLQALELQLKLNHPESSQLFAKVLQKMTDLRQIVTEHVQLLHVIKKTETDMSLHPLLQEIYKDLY
Sequence of Nucleoli Translocation, AR (gene 367) (P10275 whole entry, looked up): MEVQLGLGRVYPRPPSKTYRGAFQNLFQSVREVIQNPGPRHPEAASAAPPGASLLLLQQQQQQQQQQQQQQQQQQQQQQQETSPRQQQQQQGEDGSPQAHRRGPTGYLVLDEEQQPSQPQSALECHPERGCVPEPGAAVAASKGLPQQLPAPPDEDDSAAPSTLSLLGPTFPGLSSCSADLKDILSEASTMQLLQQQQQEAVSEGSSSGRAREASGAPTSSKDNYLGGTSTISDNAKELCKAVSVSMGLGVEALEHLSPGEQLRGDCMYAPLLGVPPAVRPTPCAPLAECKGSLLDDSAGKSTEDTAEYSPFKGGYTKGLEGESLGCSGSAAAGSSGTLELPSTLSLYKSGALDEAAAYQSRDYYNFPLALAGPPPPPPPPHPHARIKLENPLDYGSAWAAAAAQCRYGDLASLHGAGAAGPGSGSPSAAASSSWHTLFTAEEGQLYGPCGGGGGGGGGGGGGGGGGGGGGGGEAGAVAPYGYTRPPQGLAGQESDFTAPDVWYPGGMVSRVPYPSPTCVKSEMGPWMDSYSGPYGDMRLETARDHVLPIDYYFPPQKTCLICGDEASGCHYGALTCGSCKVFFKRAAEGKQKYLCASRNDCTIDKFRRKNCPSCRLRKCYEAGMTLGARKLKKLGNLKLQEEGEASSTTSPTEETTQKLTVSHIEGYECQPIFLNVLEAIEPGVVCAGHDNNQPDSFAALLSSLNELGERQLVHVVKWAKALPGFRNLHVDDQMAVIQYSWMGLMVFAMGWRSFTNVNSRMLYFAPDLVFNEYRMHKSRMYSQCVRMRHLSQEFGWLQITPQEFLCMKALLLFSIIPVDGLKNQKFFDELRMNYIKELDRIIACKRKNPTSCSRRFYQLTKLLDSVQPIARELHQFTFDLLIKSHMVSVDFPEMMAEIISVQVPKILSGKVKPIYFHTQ
Sequence of human Opioid Receptor Mu (Opiate Mu), OPRM1 (gene 4988) (P35372 whole entry, looked up): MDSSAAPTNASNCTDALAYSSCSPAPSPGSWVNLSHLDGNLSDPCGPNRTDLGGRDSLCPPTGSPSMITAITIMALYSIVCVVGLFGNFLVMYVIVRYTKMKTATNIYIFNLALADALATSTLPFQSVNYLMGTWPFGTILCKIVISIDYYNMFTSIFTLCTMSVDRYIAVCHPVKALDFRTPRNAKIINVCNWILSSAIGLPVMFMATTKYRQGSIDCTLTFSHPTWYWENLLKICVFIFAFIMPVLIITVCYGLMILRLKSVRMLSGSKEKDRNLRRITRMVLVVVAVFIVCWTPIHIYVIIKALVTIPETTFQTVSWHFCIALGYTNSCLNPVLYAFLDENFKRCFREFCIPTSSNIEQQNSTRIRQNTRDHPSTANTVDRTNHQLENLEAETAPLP
Sequence of human Neurokinin, NK2 Receptor, TACR2 (gene 6865) (P21452 whole entry, looked up): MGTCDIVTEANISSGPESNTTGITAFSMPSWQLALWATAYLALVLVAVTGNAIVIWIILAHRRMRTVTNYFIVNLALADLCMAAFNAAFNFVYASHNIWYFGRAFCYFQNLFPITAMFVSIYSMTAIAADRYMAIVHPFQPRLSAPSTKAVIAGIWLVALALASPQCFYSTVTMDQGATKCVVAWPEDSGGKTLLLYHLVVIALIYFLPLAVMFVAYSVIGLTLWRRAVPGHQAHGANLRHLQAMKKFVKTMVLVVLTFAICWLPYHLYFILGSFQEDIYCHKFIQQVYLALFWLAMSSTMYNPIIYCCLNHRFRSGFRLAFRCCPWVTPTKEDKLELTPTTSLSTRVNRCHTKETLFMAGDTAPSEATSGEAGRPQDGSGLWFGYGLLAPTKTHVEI
Sequence of guinea pig Sigma Receptor, Non-selective Binding, SIGMAR1 (gene 100135589) (Q60492 whole entry, looked up): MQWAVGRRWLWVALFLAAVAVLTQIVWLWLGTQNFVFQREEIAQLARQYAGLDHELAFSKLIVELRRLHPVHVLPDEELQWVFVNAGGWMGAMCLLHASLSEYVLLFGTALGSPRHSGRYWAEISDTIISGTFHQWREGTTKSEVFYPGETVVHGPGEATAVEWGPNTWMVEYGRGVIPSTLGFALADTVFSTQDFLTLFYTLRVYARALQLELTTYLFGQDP

For `CCCCCCCCCCCCCCCCCC[N+](C)(C)C`, the AC50 [1] was 7.9 µM (active), the AC50 [2] was 1.06 µM (active) and the AC50 [3] was 4.53 µM (active). For the same compound, the AC50 [4] was 3.4 µM (active), the AC50 [5] was 2.61 µM (active) and the AC50 [6] was 2.52 µM (active).
In the case of `Cc1cc(O)cc(C)c1Cl`, the outcome [7] is reported as “inactive”, the AC50 [8] is reported as 72.9 µM (active) and the outcome [8] is reported as “inactive”. The AC50 [9] was 100 µM (active) and the outcome [9] was “inactive”.
For `Cc1cc2nc3c(=O)[nH]c(=O)nc-3n(C[C@H](O)[C@H](O)[C@H](O)CO)c2cc1C`, the AC50 [7] was 6.52 µM (active), the outcome [10] was “inactive” and the outcome [11] was “inactive”. The AC50 (SRD5A2 (gene 6716)) was 27.1 µM (active).
With `CCC(C)(CCC(C)C)C(=O)O` (stereo not given) the AC50 [12] was 2.32 µM (active).
With `O=C(c1ccccc1)c1ccccc1O` the outcome [13] was “inactive”.
In the case of `Sc1nc2ccccc2s1`, the AC50 [14] is reported as 5 µM (active), the outcome [15] is reported as “inactive” and the outcome [16] is reported as “inactive”. For the same compound, the outcome [17] was “inactive”, the outcome [18] was “inactive” and the outcome [19] was “inactive”.
In the case of `CN(C)c1ccc(C(c2ccccc2)c2ccc(N(C)C)cc2)cc1`, the AC50 [14] is reported as 0.356 µM (active) and the outcome [12] is reported as “inactive”.
In the case of `CCCCCC[C@@H](O)C/C=C\CCCCCCCC(=O)O`, the outcome [10] is reported as “inactive”, the outcome [11] is reported as “inactive” and the outcome (SRD5A2 (gene 6716)) is reported as “inactive”.
For `O=C(C(=O)c1ccccc1)c1ccccc1`, the AC50 [6] was 1.07 µM (active).
For `CC[N+](CC)(CC(=O)Nc1c(C)cccc1C)Cc1ccccc1`, the AC50 [2] was 0.419 µM (active), the AC50 [3] was 16.6 µM (active) and the outcome [4] was “inactive”. The AC50 [5] was 12.7 µM (active).
In the case of `Cc1cc(C)c(S(=O)(=O)O)cc1N=Nc1cc(S(=O)(=O)O)c2ccccc2c1O`, the outcome [13] is reported as “inactive”.
In the case of `CC1(C)S[C@@H]2[C@H](NC(=O)[C@H](N)c3ccccc3)C(=O)N2[C@H]1C(=O)O`, the AC50 [1] is reported as 8.24 µM (active).
In the case of `O=C(O)c1ccccc1C(=O)O`, the outcome [15] is reported as “inactive”, the outcome [16] is reported as “inactive” and the outcome [17] is reported as “inactive”. For the same compound, the outcome [18] was “inactive” and the outcome [19] was “inactive”.
